Out of some 2,400 compounds screened, fewer than 10 were called active. Another 1% or so got no clear call; they are omitted.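 The calls were made as follows: active = highest replicate activation at or above 34% and every replicate reaching that threshold; inconclusive = meets only one of the two criteria; inactive = meets neither criterion.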 These entries were drawn from the full list.

Sequence of Protein FosB (Mus musculus) (P13346 whole entry, looked up): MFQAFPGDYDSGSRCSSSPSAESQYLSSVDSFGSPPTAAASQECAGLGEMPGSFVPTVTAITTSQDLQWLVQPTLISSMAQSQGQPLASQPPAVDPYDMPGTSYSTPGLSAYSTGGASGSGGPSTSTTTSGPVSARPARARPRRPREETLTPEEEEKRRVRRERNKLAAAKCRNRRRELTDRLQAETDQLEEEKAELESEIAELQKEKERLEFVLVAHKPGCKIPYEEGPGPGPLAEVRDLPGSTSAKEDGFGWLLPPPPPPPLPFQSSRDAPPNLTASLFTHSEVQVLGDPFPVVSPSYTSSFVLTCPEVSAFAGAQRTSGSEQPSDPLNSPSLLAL

The assay has as its target Protein FosB (Mus musculus) (UniProt P13346). As to the kind of experiment: enhancers of delta FosB homodimer–AP-1 oligo binding – biochemical, fluorescence polarization, TAMRA-CDK5 oligo, cherry-picked samples, confirmation (AID 588690).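 Also: higher polarization means more probe DNA bound by delta FosB.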 The note with it: purified delta FosB, at 24.9 µM, active compounds read high, normalised: neutral wells 0, positive control 100.
As for `O=C(Nc1ccc(Br)cc1)c1cc(S(=O)(=O)Nc2ccccn2)ccc1Cl`, the activation is 0.723% (inactive).
For `COc1cccc(CNC(=O)c2nnn(CC(=O)Nc3cc(Cl)ccc3C)c2N)c1`, the activation was 5.89% (inactive).
Next, `Cc1ccc2nc(-c3ccccn3)cc(C(=O)Nc3ccc4c(c3)OCO4)c2c1`: 5.01% (inactive); `CN(C)CC(O)COc1ccc(C(C)(C)c2ccc(OCC(O)CN(C)C)cc2)cc1` (stereo not drawn): 3.1% (inactive).
As to `O=C(Cn1cc(-c2nnnn2-c2ccc(Cl)cc2)c(=O)c2ccccc21)c1ccccc1`, the activation is 0.385% (inactive).
For the molecule `CCn1c(=O)c2cc(C(=O)Nc3cccc(C(C)=O)c3)sc2c2ccccc21`, the activation is 8.7% (inactive).
For `CC(=O)Nc1ccc(C(=O)CSc2nnc(Cc3ccccc3)o2)cc1` the value was 1.84% (inactive); for `O=C(N/N=C/c1cccc(O)c1)c1cc2c(ccc3ccccc32)o1`, -5.62% (inactive).
Next, `CC(=O)c1ccc(NC(=O)C2CC(=O)Nc3nc4ccccc4n32)cc1` (stereo not drawn): -4.9% (inactive); `CCCCn1c(N)c(N(CCC(C)C)C(=O)COC(=O)c2ccc(CC)cc2)c(=O)[nH]c1=O`: 0.0735% (inactive); `Cc1sc2nc(CSCC(=O)Nc3c(Cl)cccc3Cl)[nH]c(=O)c2c1C`: -0.487% (inactive).
For the molecule `COc1cccc(NC(=O)Cn2c3ccc(F)cc3c3nc4n(c(=O)c32)CCS4)c1`, the activation is -5.72% (inactive).
Regarding `COc1ccc(-c2cc3n(n2)CCc2nc4ccccc4n2-3)cc1`, the activation is 6.36% (inactive).
For the molecule `O=C(COC(=O)c1ccc(S(=O)(=O)N2CCc3ccccc3C2)cc1)NC(=O)NCc1ccco1`, the activation was -0.464% (inactive).
Next, `O=c1c2ccccc2oc2nc(C3CCCCC3)n(Cc3ccco3)c(=O)c12`: -1.5% (inactive); `Cc1ccc2nc(NC(=O)C3CCN(S(=O)(=O)c4ccc5c(c4)oc(=O)n5C)CC3)sc2c1`: -11.8% (inactive).
As for `COC(=O)c1sc2ncccc2c1OCc1ccc(Cl)cc1Cl`, the activation was -1.37% (inactive).
Next, `O=C(N/N=C/c1ccco1)c1ccc(NC(=O)C2CC2)cc1`: -0.767% (inactive); `O=C1c2cccc3cccc(c23)C(=O)N1c1cccc(O)c1`: 3.04% (inactive).
Take `COc1cc2[nH]c(=O)n(Cc3ccc(C(=O)NC4CCN(Cc5ccccc5)CC4)cc3)c(=O)c2cc1OC`: the activation was 0.608% (inactive).
For `Cc1ccc(-c2cc(C(=O)N/N=C/C=C/c3ccccc3)n[nH]2)o1` the value was 2.21% (inactive); for `COc1ccccc1NC(=O)C1=C(C)Nc2nnnn2C1c1cccc(Br)c1` (stereo not drawn), 5.03% (inactive); for `Nc1nonc1-n1nnc(C(=O)N/N=C/c2ccc(Cl)cc2)c1-c1ccc2c(c1)OCO2`, 1.91% (inactive).
Next, `COC(=O)c1ccc(C23CC4(C2)[C@H](CN(Cc2cccnc2)[C@@H]4c2ccccc2)C3c2ccc(Cl)nc2)cc1` (stereo partly drawn): -13.4% (inactive); `COc1ccc(C(=O)Nc2c(N)nc(SCC(=O)Nc3ccc(C(C)=O)cc3)[nH]c2=O)cc1`: 5.95% (inactive); `COc1ccc(NC(=O)CCC(=O)Nc2nnc(C3CCCCC3)s2)cc1`: 3.71% (inactive).
For the molecule `COc1ccc(C(=O)n2nc(-c3ccc(Cl)cc3)nc2N)cc1OC`, the activation is 0.58% (inactive).
For `N#Cc1c(N)nc2c3c(sc(=N)c2c1N)NC(=O)CC3c1ccccc1Cl` (stereo not drawn) the value was 3.21% (inactive); for `Cc1ccc(NC(=O)COc2ccc(/C=N\NC(=O)c3cccnc3)cc2)cc1C`, 5.95% (inactive); for `CCOc1ccccc1NC(=O)Cn1nnc(C(=O)NCc2cccs2)c1N`, 2.5% (inactive).
Next, `CCOc1ccc2nc(N(CCN(C)C)C(=O)c3ccc4ccccc4c3)sc2c1`: -2.94% (inactive); `COc1ccccc1CNC(=O)Cn1c(=O)oc2cc(Cl)ccc21`: 5.98% (inactive); `O=C(Cc1ccc(-n2c(=O)c3sccc3n(Cc3ccc(F)cc3)c2=O)cc1)NCc1ccco1`: 7.21% (inactive).
Next, `COc1ccc(/C=C/C(=O)Nc2ccc(C34CC5CC(CC(O)(C5)C3)C4)cc2)cc1OC`: 5.41% (inactive).
Regarding `COc1ccc(Nc2nc(NCc3ccco3)nc(N/N=C/c3ccccc3Cl)n2)cc1`, the activation was 2.55% (inactive).
Next, `Cc1ccc(-c2cc(C(=O)NCc3cn(C)nc3C)c3cc(Br)ccc3n2)cc1`: -0.3% (inactive); `Cc1cccc(C(=O)Nc2ccccc2-c2nnn(CC(=O)Nc3ccc4c(c3)OCCO4)n2)c1`: -0.9% (inactive).
For `COC(=O)c1scc(C)c1NC(=O)CSc1ccc(Cl)cc1` the value was 4.2% (inactive); for `CC[C@@H](C)[C@@H]1CN([C@@H](C)CN2CCC[C@H]2CN2C(N)=NC[C@H]2C(C)C)C(=N)N1CCc1ccc(Cl)c(Cl)c1`, -6.51% (inactive).
Next, `Cc1ccccc1NC(=O)c1ccc(COc2ccc3c(C)cc(=O)oc3c2)cc1`: 1.47% (inactive); `Cc1nnc(NC(=O)Nc2ccc(Cl)c(Cl)c2)s1`: 0.165% (inactive); `NC(=O)NC(=O)CSc1nc2cc([N+](=O)[O-])ccc2n1-c1cccc(C(F)(F)F)c1`: 3.51% (inactive).
Take `O=C(Cn1cnc2c(nnn2Cc2ccc(F)cc2)c1=O)NCc1ccc2c(c1)OCO2`: the activation was 3.1% (inactive).
Next, `O=C(Nc1ccccc1)c1ccc(NC(=O)c2cccs2)cc1`: 6.7% (inactive); `COC(=O)c1nc2n(n1)C(c1ccc([N+](=O)[O-])cc1)C(C(=O)Nc1ccc(Cl)cc1)=C(C)N2` (stereo not drawn): 2.9% (inactive).
Next, `COc1ccc(/C=C/C(=O)Nc2c(C)nn(C)c2C)cc1COc1ccc(Br)cc1`: 5.31% (inactive); `CCCOc1ccc(C(=O)C(CCC(CNCC)C(=O)c2ccc(OCCC)cc2)CNCC)cc1` (stereo not drawn): 4.31% (inactive); `COc1ccc(CC(=O)Nc2ccc(C(=O)NC(C)(C)C)cc2)cc1`: -6.76% (inactive).
Next, `CC(=O)Nc1ccc(S(=O)(=O)NCC(=O)OCc2cc(=O)oc3ccc4ccccc4c23)cc1`: -1.24% (inactive).
Consider `O=C(CN1C(=O)c2cccc3cccc1c23)Nc1ccccc1`, for which the activation was 5.42% (inactive).
As to `O=C(COc1coc(CN2CCN(c3ccccc3F)CC2)cc1=O)N1CCc2ccccc21`, the activation was -0.869% (inactive).
For `CCOc1ccc(-n2c(SCC(=O)Nc3ccc(OC)cc3)nc3sc4c(c3c2=O)CCN(C)C4)cc1` the value was -0.551% (inactive); for `C#CCOCCOCCOCCNc1nc(N2CCN(C(=O)C(Cc3ccc(O)cc3)n3cc(C(N)CC(C)C)nn3)CC2)nc(N2CCN(C(=O)C(Cc3ccc(O)cc3)n3cc(C(N)C(C)CC)nn3)CC2)n1` (stereo not drawn), 2.47% (inactive).

For the origin of these results see PubChem BioAssay AID588690 (Broad Institute, 2011).
